Measurements reported in PubChem BioAssay AID1159580 (chemical genetic matrix, 2015).
Values joined by “and” are separate entries in the source; they are usually repeats but may differ in a detail not shown here. Equal entries are not always repeated. In all, about 5,500 compounds went through this assay and about 2,000 (36%) were called active. Roughly 18% stayed inconclusive and do not appear here. No stated cut-off is given here; in the data, active means normalized growth mostly below about 0.91 (no sharp cut-off); inconclusive means no clear call, values can overlap the other calls; inactive means mostly above about 0.92. This is one part of the list.

Experiment: chemical genetic growth profiling, strain panel (AID 1159580);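 further: tested at 20 µM; growth read once vehicle control cultures reached saturation at 30 °C; 1 = growth at the plate median or of vehicle wells; lower values mean less growth of the strain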
Settings: S. cerevisiae deletion strains, growth OD

Measured: normalized growth

C[C@]12CC[C@H](O)C[C@H]1CCC1C2CC[C@]2(C)[C@@H](C3=CC(=O)OC3)[C@@H](O)C[C@]12O (stereo partly drawn)
inactive: locus YBR021W, strain FUR4, active compounds read low 1.02 | locus YBR229C, strain ROT2, active compounds read low 1.02 | locus YCL029C, strain bik1, active compounds read low 1.01 | locus YDL035C, strain GPR1, active compounds read low 1.08 | locus YDL074C, strain BRE1, active compounds read low 1.1 | locus YDL101C, strain DUN1, active compounds read low 1.02 | locus YDL185W, strain tfp1, active compounds read low 0.974 | locus YDL192W, strain arf1, active compounds read low 1.02 | locus YDR101C, strain arx1, active compounds read low 1 | locus YDR150W, strain NUM1, active compounds read low 1.03 | locus YDR162C, strain NBP2, active compounds read low 1.03 | locus YDR318W, strain mcm21, active compounds read low 0.998 | locus YDR388W, active compounds read low 0.984 | locus YDR502C, strain sam2, active compounds read low 1.01 | locus YEL061C, strain CIN8, active compounds read low 1.02 | locus YER110C, active compounds read low 0.997 | locus YER155C, strain BEM2, active compounds read low 1 | locus YER167W, strain BCK2, active compounds read low 1.02 | locus YGL078C, strain dbp3, active compounds read low 0.982 | locus YGL086W, strain mad1, active compounds read low 1 | locus YGL248W, strain PDE1, active compounds read low 1.05 | locus YGR078C, strain PAC10, active compounds read low 1.03 | locus YGR135W, strain pre9, active compounds read low 1 | locus YGR229C, strain SMI1, active compounds read low 1.13 | locus YGR252W, strain gcn5, active compounds read low 0.962 | locus YHR030C, strain SLT2, active compounds read low 1 | locus YHR079C, strain IRE1 (second series), active compounds read low 0.983 | locus YHR079C, strain IRE1, active compounds read low 0.982 | locus YHR094C, strain hxt1, active compounds read low 0.982 | locus YHR129C, strain ARP1, active compounds read low 1.03 | locus YHR200W, strain rpn10, active compounds read low 0.995 | locus YIL066C, strain RNR3, active compounds read low 1.03 | locus YIL073C, strain SPO22, active compounds read low 1.07 | locus YIL125W, strain kgd1, active compounds read low 1.02 | locus YIR030C, strain dcg1, active compounds read low 0.994 | locus YJL095W, strain BCK1, active compounds read low 1.07 and 0.981 | locus YJL134W, strain LCB3, active compounds read low 1.02 | locus YJL168C, strain set2, active compounds read low 0.975 | locus YJL187C, strain SWE1 (second series), active compounds read low 1.04 | locus YJR043C, strain POL32, active compounds read low 1.06 | locus YJR066W, strain TOR1, active compounds read low 0.968 | locus YKL009W, strain mrt4, active compounds read low 1.01 | locus YKL068W, active compounds read low 0.994 | locus YKL085W, strain MDH1 (second series), active compounds read low 0.996 | locus YKL085W, strain MDH1, active compounds read low 0.996 | locus YKL190W, strain CNB1, active compounds read low 1.02 | locus YKR001C, strain vps1, active compounds read low 1.03 | locus YLR039C, strain RIC1, active compounds read low 1.15 | locus YLR058C, strain SHM2, active compounds read low 1.04 | locus YLR102C, strain apc9, active compounds read low 0.989 | locus YLR113W, strain HOG1, active compounds read low 0.975 | locus YLR262C, strain YPT6, active compounds read low 1.16 | locus YLR268W, strain sec22, active compounds read low 1 | locus YLR330W, strain CHS5, active compounds read low 1.02 | locus YLR342W, strain FKS1 (second series), active compounds read low 1.05 | locus YLR371W, strain rom2, active compounds read low 1 | locus YLR418C, strain cdc73, active compounds read low 1.01 | locus YML016C, strain PPZ1, active compounds read low 1.03 | locus YML032C, strain rad52, active compounds read low 1 | locus YML124C, strain tub3, active compounds read low 0.987 | locus YMR078C, strain ctf18, active compounds read low 0.986 | locus YMR223W, strain ubp8, active compounds read low 1 | locus YMR307W, strain GAS1, active compounds read low 1.19 | locus YNL067W, strain RPL9B, active compounds read low 1.01 | locus YNL153C, strain GIM3, active compounds read low 1.04 | locus YNL183C, strain NPR1, active compounds read low 0.93 | locus YNL233W, strain BNI4, active compounds read low 1.06 | locus YNL250W, strain rad50, active compounds read low 1.01 | locus YNL271C, strain bni1, active compounds read low 0.999 | locus YNL298W, strain CLA4, active compounds read low 0.994 | locus YNL307C, strain MCK1, active compounds read low 0.98 | locus YNR052C, strain pop2, active compounds read low 0.987 | locus YOL006C, strain TOP1, active compounds read low 1.27 | locus YOL012C, strain htz1 1.03 | locus YOL147C, strain pex11, active compounds read low 0.993 | locus YOR061W, strain CKA2, active compounds read low 1.03 | locus YOR069W, strain VPS5, active compounds read low 1.02 | locus YOR136W, strain idh2, active compounds read low 0.991 | locus YOR144C, strain elg1, active compounds read low 0.989 | locus YOR184W, strain ser1, active compounds read low 1.05 | locus YOR231W, strain MKK1, active compounds read low 0.982 | locus YOR316C, strain cot1, active compounds read low 1 | locus YPL256C, strain CLN2, active compounds read low 1.03 | locus YPR119W, strain clb2, active compounds read low 0.982 | locus YPR141C, strain kar3, active compounds read low 0.997 | locus YPR163C, strain tif3, active compounds read low 0.997 | locus YPR167C, strain met16, active compounds read low 0.99 | strain wtn01, active compounds read low 1.02
